# Test results published in ChEMBL document CHEMBL4513216, “Probing the Open Global Health Chemical Diversity Library for Multistage-Active Starting Points for Next-Generation Antimalarials” (ACS Infect Dis, 2020).
# Among all 69,000 compounds or so, about 8,600 (12%) showed an effect of 50% or more. For the sample, strong results were picked, then their nearest neighbours and some compounds at random.
# Tested on: Plasmodium berghei
# Experiment: Screen against P. berghei liver stage (PbLuc), transformed with Luciferase, at 10uM
# Format: functional, HepG2
# Conditions: tested at 10 uM
row,Compound,INHIBITION [%]
1,CN1CCN(c2cc(NC(=O)Cn3ccc4ccccc43)ncn2)CC1,60.1
2,COc1cc(N2C[C@@H]3COC[C@]3(COc3ccccn3)C2)ncn1,-6.3
3,O=C1NC(=O)c2c3c(nc(O)c21)CCCC3,29.3
4,CN1CCC(Cc2noc(CC3CC3)n2)CC1,48.8
5,CS(=O)(=O)N1CCCn2nc(CNc3ncccn3)cc2C1,34.9
6,N#Cc1cccnc1N1CCCC(CO)(Cc2ccccc2F)C1 (centres undefined),-17.2
7,CN(C)c1ncc(CNC(=O)Nc2ccccc2F)n1C,48.9
8,CCn1nc(C)c(CNC(=O)NCC(C)(O)c2ccc(C)o2)c1C (centres undefined),-8.5
9,c1cnc(N2C[C@H]3CCN(CC4CC4)C[C@H]3C2)cn1,58.4
10,NC(=O)CSc1ccccc1NCc1nc(Cc2ccccc2)no1,-75.4
11,Cc1nnc(CSCc2ccc(OCC(F)(F)F)nc2)o1,56
12,CN(C)CCN1C(=O)CC[C@@H]2[C@H]1CCN2C(=O)c1ccc(C#N)cc1,70.4
13,CC[C@@H]1N(CC2CC2)CCC[C@]12CCC(=O)N2,65.9
14,CCc1ccc(C2CCCN2C(=O)CNC(=O)CCC(C)C)o1 (centres undefined),64.8
15,COCC(=O)N1CCCC1c1cccc(C)c1C (centres undefined),17.1
16,O=C(CC1CC1)NC[C@]12COC[C@H]1CN(c1ncccn1)C2,88
17,N#Cc1cccnc1N1CCCC(CO)(Cc2cccc(Cl)c2)C1 (centres undefined),-84
18,CC(=O)c1ccc(N2CCN(C(=O)c3cnn4c3OCCC4)CC2)cc1,16
19,CCC(=O)N1CCCCC1c1nc(N(C)C)ncc1-c1cc(C)no1 (centres undefined),22.5
20,Cn1cc(CN2CC[C@H]3O[C@@H](COCc4cccnc4)CC[C@H]32)cn1,3.11
21,Cn1cc(C(=O)N2CCC(c3ncc[nH]3)CC2)cn1,14
22,COCCN1C[C@@H](C)[C@@]2(COCCN(C(=O)c3cccc(C)n3)C2)C1,-10.5
23,O=C1CCCN1Cc1nnc2n1CCCN(Cc1ccco1)C2,-9.23
24,CC1CN(C)CCN1C(=O)c1ccn(-c2ccc(F)cc2)n1 (centres undefined),56.6
25,COCCN1C(=O)c2ccc(C(=O)NCCc3c[nH]cn3)cc2C1=O,68.4
26,O=C(Nc1nccs1)NC1CCN(CC2CCCC2)CC1,21.45

row,Compound,INHIBITION [%]
1,COc1ccc(CNC(=O)NC(C)(CO)C2CC2)c(C(F)(F)F)c1 (centres undefined),17.8
2,Cn1cc(N2CC3(CCN(Cc4ccsc4)CC3)OCC2=O)cn1,54.4
3,O=C(c1ccnc(NC2CC2)c1)N1CCCC1c1cccc(Br)c1 (centres undefined),-96.5
4,CCn1ncc2c1CCCC2NCc1cccc2c1OCCCO2 (centres undefined),40
5,CCn1ncnc1CN(CCOC)Cc1ccc(C)cc1,49.9
6,COCCN(Cc1ccc(C)cc1)CC1CCOC1 (centres undefined),67.4
7,COCCN1CC[C@H]2CN(c3cc(OC)ncn3)C[C@@H]2C1=O,54.1
8,Cc1nn(C)c(C)c1C(=O)NN1CCOCC1,62.3
9,CCN(CC)c1ccc(NS(=O)(=O)c2cnn(C)c2)cn1,0.139
10,CC(C)n1ccc(-c2cc(C(=O)N3CCN(C)CC3)c3ccccn23)n1,16.9
11,CSc1ccccc1C(=O)NCCC(O)c1ccco1 (centres undefined),45.7
12,CN(CC1COc2ccccc2O1)C(=O)NCCCn1cccn1 (centres undefined),-14.4
13,Cc1nccc(-c2cccc(NCC(=O)N3CCCC(C)C3)c2)n1 (centres undefined),53.9
14,COc1ccc(CCC(=O)N2CCCC(n3cncn3)C2)cc1 (centres undefined),-7.35
15,O=C([C@H]1C[C@H]2OCC[C@H]2N(Cc2ccco2)C1)N1CCCO1,34.6
16,Fc1cccc(-c2noc3c2CN(Cc2cncn2C2CC2)CC3)c1,33.3
17,Fc1cccc(-c2nnn3c2COCC(CNCc2nccs2)C3)c1 (centres undefined),47.5
18,COc1ccc(Oc2ccc(C(F)(F)F)cn2)cc1CN1CCCC1,63.7
19,Cc1nc(CN2CCCC(c3cnccn3)C2)cs1 (centres undefined),17.8
20,CC(C)CNC(=O)NC(=O)CNc1ccccc1SCC(C)C#N (centres undefined),-7.9
21,O=C(CN1CCCC(c2ccn[nH]2)C1)N1CCCc2ccccc21 (centres undefined),21.8
22,Cn1ccnc1CN1CCC2(CC(=O)N(c3ccc4c(c3)OCO4)C2)C1 (centres undefined),4.27
23,Fc1cccc(N2CCCC3(CN(Cc4nccs4)CCO3)C2)c1 (centres undefined),88.2
24,CCn1cc(NC(=O)NCc2ccc3c(c2)OCCO3)cn1,33
25,CC(C)c1nc(CN(C)C(=O)c2cn3ccsc3n2)cs1,50.5
26,Cc1occc1C(=O)N1CCCn2cnc(CN3CCCC3=O)c2C1,34.2

row,Compound,INHIBITION [%]
1,CSC1(CNC(=O)N(C)Cc2sccc2C)CCOCC1,43.4
2,CCc1ccc(C(COC)NC(=O)c2ccc(NC(C)=O)cc2)o1 (centres undefined),18.4
3,O=C(c1cc[nH]n1)N1CCCC(c2cc(C(F)(F)F)[nH]n2)C1 (centres undefined),25.1
4,O=C(NCCc1cccs1)[C@]12COC[C@H]1CN(Cc1ccccn1)C2,24.9
5,CCCc1nnc(N2CC[C@](C)(O)[C@H](C)C2)s1,-50.3
6,COCc1ccc(C(=O)N2CCOCC2c2ccc(C)o2)cc1 (centres undefined),1.2
7,OCCNc1cc(-c2ccccc2)ncn1,47.1
8,COc1cc(CNC(=O)N(Cc2ccc(F)cc2F)C2CC2)ccn1,-15.5
9,O=C(CCC1CCN(C2Cc3ccccc3C2)CC1)NCC1CCCO1 (centres undefined),25.8
10,Cc1cc(C[C@@H]2COC[C@H]2NCc2ccccc2C(F)(F)F)on1,50
11,O=C(c1cc(-c2ccco2)cs1)N1CCCC1,-12.2
12,COc1ccc(OC)c(CN2CCN(Cc3cscn3)CC2)c1,1.06
13,CSCCCNc1ncnc2cccc(F)c12,56.7
14,CNc1cc2c(nn1)CCN(C(=O)c1cccc3c1OCCO3)C2,51.1
15,CC(=O)N1CCCC1c1ccc(-c2c(C)noc2C)cn1 (centres undefined),25.6
16,CCC(C)CNc1ccc2oc(COC)nc2c1 (centres undefined),-23.2
17,COc1cccc2c(=O)n(Cc3nc(C)cc(O)n3)cnc12,1.56
18,CCN1CCN(C(=O)C2CCOC2)c2ccccc21 (centres undefined),48.3
19,COc1ccc(C(=O)N2CCCC(n3cncn3)C2)nn1 (centres undefined),8.64
20,O=C(NCCc1ccccc1)N1C[C@@H]2C[C@H](C(=O)N3CCCC3)[C@H](C1)O2,57.1
21,Cn1cccc1CNC(=O)CCCc1nnc2ccccn12,-23.7
22,CN(C)C(=O)c1cccn1-c1ccc2c(c1)OCCO2,9.16
23,Cc1ccc([C@]2(O)CC[C@H]3CN(Cc4ccncc4)C[C@H]32)nc1,66.4
24,Cc1ccccc1CC1(C(=O)O)CCCN(c2ncnc3[nH]ccc23)C1 (centres undefined),25.5
25,Cc1cccc(OC2(C(=O)O)CCN(C(=O)CCc3ccco3)CC2)c1,16.6
26,COc1cccc(-c2n[nH]c3c2CN(C(=O)c2ccncc2)CC3)c1,-4.91

row,Compound,INHIBITION [%]
1,Cc1cnn(CCNCC(=O)NCc2ccccc2)c1,18.4
2,Cc1ccc(=O)n(CC2(O)CCN(Cc3cc(C)c(O)c(C)c3)CC2)n1,42.1
3,COc1cc2c(cc1OC)C(=O)C(Sc1nnnn1C)C2 (centres undefined),26.4
4,COc1ccc(C)cc1CN(CC(N)=O)C(C)C,-4.63
5,CCNC(=O)CCC(=O)NC1(c2cccc(C(F)(F)F)c2)CCC1,23.9
6,O=C(NC1CC1)N1CCc2ncc(CN3CCOCC3)n2CC1,15.9
7,Cc1ccc(-c2ncc(C(=O)N3CCCC(CCN)C3)c(O)n2)cc1 (centres undefined),53.8
8,CC(C)c1nnc(CN2CCN(CC(O)c3ccccc3)CC2)o1 (centres undefined),36.1
9,Cc1csc(C2CCCN(C(=O)c3cccc4c3OCO4)C2)n1 (centres undefined),27.6
10,CCn1nc(C)c(C(=O)N2C[C@@H](CN(C)CCOC)[C@@H](CO)C2)c1C,20
11,CCn1cc(CN2C[C@@H]3CCCN3C[C@@H]2CCSC)c(C)n1,46.1
12,CCc1cnc(CCNS(C)(=O)=O)s1,48.3
13,O=C(O)[C@]12CCCN(Cc3ccsc3)C[C@H]1CN(c1ccccn1)C2,1.48
14,Cn1ccnc1COc1ccc(CN2CCC(C(N)=O)CC2)cc1,-14.7
15,CC(C)C1CN(S(C)(=O)=O)CCCN1Cc1ccc(F)cc1 (centres undefined),24.3
16,CN1CCCC(CCC(=O)N2CCc3[nH]c(-c4ccccc4)nc3C2)C1 (centres undefined),23
17,CCOCC1CN(CCN2CCCCC2)Cc2cnn(C)c21 (centres undefined),36.9
18,CC(=O)N1CCC(C(=O)NCCc2c[nH]c3cc(C)ccc23)CC1,11.9
19,Cc1cc(CCC(=O)N(C)C)nc(C2CCCCN2)n1 (centres undefined),26.3
20,OC1(CN(Cc2cccnc2)C2CCCCC2)CNCCOC1 (centres undefined),41.8
21,O=C(CCCn1cccn1)N1C[C@@H](O)[C@H](Oc2cccc(F)c2)C1,32.8
22,Cc1csc(NC(=O)CN(C)CC2CCCN2c2cccnn2)n1 (centres undefined),48.5
23,Cc1nc(C2CN(C)CCO2)cc(N2CCC(C(N)=O)CC2)n1 (centres undefined),-20.2
24,O=C(c1cccc(NCc2cccc(F)c2)c1)N1CCC(O)CC1,-39.4
25,CCc1nnc(CN(CC)C(=O)C2CC(=O)N(C(C)(C)C)C2)o1 (centres undefined),35.8
26,COc1ncccc1CN1C[C@@H]2COC[C@]2(COc2ccccn2)C1,-32
